From PubChem BioAssay (Tox21)
Records with an inconclusive call do not appear. Active and inactive are the calls of the source. Calls follow the shape of the dose curve; as a rule, active = well fitted activation curve with a large enough effect in the repeat runs; inconclusive = weak or mixed curves; inactive = no such curve, though single readings can be large or run the other way.

Biological target: Nuclear receptor subfamily 1 group I member 3 (Homo sapiens) (UniProt Q14994)
Experiment: qHTS assay to identify small molecule agonists of the constitutive androstane receptor (CAR) signaling pathway (AID 1224839); also: nearly all actives have a fitted effect of over 15% in size;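 as to activation: HepG2 cells stably carrying human CAR and a CYP2B6 luciferase reporter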
Details: HepG2 hCAR CYP2B6-luciferase, agonist mode, 24 h; series mostly up to 92.4 µM; activation: at the top concentration
Excerpt: National Center for Advancing Translational Sciences [NCATS] NIH Chemical Genomics Center [NCGC] U.S. Environmental Protection Agency [EPA] National Institutes of Environmental Health Sciences [NIEHS] National Toxicology Program [NTP] Assay overview: The constitutive androstane receptor (CAR) is a nuclear receptor which regulates multiple drug metabolizing enzymes (DMEs) and transporters. Activating CAR will generally increase the transcription and subsequent translation of CYP2B6 and CYP3A4. These two DMEs represent about 50% of the drug metabolizing potential in the body. […] Recently, there have also been studies performed indicating CARs role in energy metabolism and cancer therapy. Therefore, inducing CARs activity could have a potential effect on diabetes and cancer. Identifying environmental toxins and compounds which modulate CAR, through the use of the Tox21 10K compound collection, will be an important step in determining the toxicity and potential therapeutic effects these factors will have on the human body.
Assay Protocol Summary: A double-stable (hCAR and CYP2B6-2.2kb) transfected cell line, derived from human hepatoma (HepG2) cells, was utilized for the duration of the quantitative high-throughput screens. The HepG2-CYP2B6-hCAR cells suspended in DMEM culture medium supplemented with 10% FBS, 5 ug/mL blasticidin, 0.5 mg/mL geneticin, 100 U/mL penicillin and 100 ug/mL streptomycin were dispensed at 2500 cells/4 uL/well in 1536-well white solid bottom plates using a Multidrop Combi. After the assay plates were incubated at 37 C/5% CO2 for 4 hrs, 23 nL of compounds at 15 concentrations (from 5-48 columns) or positive control (from 1 to 4 columns) were transferred to the assay plates using a Pintool station. One uL of PK11195, was added using a Flying Reagent Dispenser to generate a final concentration of 0.75 uM PK11195 inside each well. After a 24 hr incubation period at 37 C/5% CO2, four uL of ONE-Glo reagent was added into the assay plates using a Flying Reagent Dispenser. After a 30 min incubation period at room temperature, the luminescence intensity in the assay plates was measured using a ViewLux plate reader.
% is scaled to controls: 0 for no effect and ±100 for the full control effect; potency is read from the fitted curve at half-maximal effect.

Sequence of Nuclear receptor subfamily 1 group I member 3 (Homo sapiens) (Q14994 whole entry, looked up): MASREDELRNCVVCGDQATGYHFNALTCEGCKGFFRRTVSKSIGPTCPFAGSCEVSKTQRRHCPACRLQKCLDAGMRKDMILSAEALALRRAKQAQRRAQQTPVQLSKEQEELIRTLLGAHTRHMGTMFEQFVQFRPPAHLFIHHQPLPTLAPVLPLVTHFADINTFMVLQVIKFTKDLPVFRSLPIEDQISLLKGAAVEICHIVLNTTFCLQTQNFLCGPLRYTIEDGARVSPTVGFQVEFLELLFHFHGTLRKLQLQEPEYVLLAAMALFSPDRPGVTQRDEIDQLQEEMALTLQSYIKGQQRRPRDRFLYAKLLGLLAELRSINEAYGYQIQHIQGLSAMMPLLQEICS

SMILES | activation | Potency
CC(C)C=O | 5.45% (inactive) | 
CN(C)CCN1C(=O)c2ccccc2N(C)c2ccccc21 |  | 26.6 µM (active)
C=C(C)C(=O)OCCOCCOC(=O)C(=C)C | -2.01% (inactive) | 
Cc1ccccc1S | 1.19% [at 42.5 µM] (inactive) | 
CCCC(=O)C(=O)O | 3.28% (inactive) | 
CCCCCCCC/C=C\CCCCCCCCCCCC(=O)O | -1.31% (inactive) | 
O=C(O)CCCCCCCCCCCBr | 8.66% (inactive) | 
CC(C)Nc1cccnc1N1CCN(C(=O)c2cc3cc(NS(C)(=O)=O)ccc3[nH]2)CC1 | -4.54% [at 42.5 µM] (inactive) | 
CCCCCC[C@@H](O)C/C=C\CCCCCCCC(=O)O | -0.447% (inactive) | 
C[C@]12CC[C@@H]3c4ccc(O)cc4CC[C@H]3[C@@H]1CC[C@@H]2OC(=O)CCC1CCCC1 |  | 15.4 µM (active)
COc1ccccc1NC(=O)c1cc2ccccc2cc1O |  | 17.2 µM (active)
CCOc1cccc(-n2cc(C(=O)N3CCN(c4cc(C(=O)O)c5ccccc5c4)CC3)nc2-c2ccc(C)cc2)c1 | -2.7% (inactive) | 
CCCCCCCCC(CCCCCC)C(=O)O (stereo not given) | -0.82% (inactive) | 
NCCNCCO | 0.258% (inactive) | 
O=C(O)c1cccc(-c2noc(-c3ccccc3F)n2)c1 |  | 0.0075 µM (active)
O=C(CCCN1CC=C(n2c(=O)[nH]c3ccccc32)CC1)c1ccc(F)cc1 | -1.29% [at 42.5 µM] (inactive) | 
Cc1cc2c(OCC(CNC(C)(C)C)OC(=O)c3ccccc3)cccc2[nH]1 (stereo not given) | -1.25% [at 42.5 µM] (inactive) | 
CC/C=C1/OC(=O)c2ccccc21 | -0.907% (inactive) | 
CCOC(=O)OC(C)OC(=O)[C@@H]1N2C(=O)[C@@H](NC(=O)[C@H](N)c3ccccc3)[C@H]2SC1(C)C (stereo not given in full) | 1.52% [at 42.5 µM] (inactive) | 
CC(C)(C)C(=O)C(=O)O | -0.809% (inactive) | 

SMILES | activation | Potency
CC1=C(Br)C(=O)C(Br)=C/C1=C(/c1ccccc1S(=O)(=O)O)c1cc(Br)c(O)c(Br)c1C | -15.5% [at 42.5 µM] (inactive) | 
O=c1c(O)c(-c2ccc(O)cc2)oc2cc(O)cc(O)c12 |  | 36.8 µM (active)
C/C=C/C=C/C=O | -1.75% (inactive) | 
C[C@H]1c2cccc(O)c2C(O)=C2C(=O)[C@]3(O)C(O)=C(C(N)=O)C(=O)[C@@H](N(C)C)[C@@H]3[C@@H](O)[C@@H]21 | -3.58% [at 42.5 µM] (inactive) | 
CCCCCCCCCCCCCCN(CCO)CCO | -22.4% (inactive) | 
N#CCc1ccc(Cl)cc1Cl | -1.37% (inactive) | 
C=C1C[C@@]23CC[C@H]4[C@@](C)(CCC[C@@]4(C)C(=O)O[C@@H]4O[C@H](CO)[C@@H](O)[C@H](O)[C@H]4O)[C@@H]2CC[C@]1(O[C@@H]1O[C@H](CO)[C@@H](O)[C@H](O[C@@H]2O[C@H](CO)[C@@H](O)[C@H](O)[C@H]2O)[C@H]1O[C@@H]1O[C@H](CO)[C@@H](O)[C@H](O)[C@H]1O)C3 | -1.95% (inactive) | 
COc1ccccc1Oc1c(NS(=O)(=O)c2ccc(C(C)(C)C)cc2)nc(-c2ncccn2)nc1OCCO | -3.14% [at 42.5 µM] (inactive) | 
CN1C(=O)OC(C)(C)C1=O | -0.159% (inactive) | 
CC(O)c1ccccc1 (stereo not given) | -1.18% (inactive) | 
CC(=O)Nc1ccc(C)cc1C | 1.61% (inactive) | 
FC(F)(F)c1ccccc1Cl | -1.37% (inactive) | 
C=CC(=O)[O-].C=CC(=O)[O-].[Zn+2] | 0.261% (inactive) | 
CN1CCCC(CC2c3ccccc3Sc3ccccc32)C1 (stereo not given) | -10.3% [at 42.5 µM] (inactive) | 
O=C(O)CCc1nc(-c2ccccc2)c(-c2ccccc2)o1 | -1.09% [at 42.5 µM] (inactive) | 
CC1(C)[C@@H](OC(=O)CCC(=O)O)CC[C@]2(C)[C@H]3C(=O)C=C4[C@@H]5C[C@@](C)(C(=O)O)CC[C@]5(C)CC[C@@]4(C)[C@]3(C)CC[C@@H]12 | -0.109% [at 42.5 µM] (inactive) | 
Cc1cc(=O)c2c(O)c3c(O)cc(=O)c4c3c3c(cc(O)c1c23)C(C)(C)C=4O | -14.4% [at 19 µM] (inactive) | 
CC(=O)OCC[N+](C)(C)C | 1.35% [at 42.5 µM] (inactive) | 
CN1CCCN=C1COC(=O)C(O)(c1ccccc1)C1CCCCC1 (stereo not given) | -1.19% [at 42.5 µM] (inactive) | 
Oc1cccc(O)c1O | 3.43% (inactive) | 
